Measured values taken from PubChem BioAssay.
Calls of active or inactive are those of the source. Unless noted, the rule behind the calls is not given here.

Experiments:
[1] = tested on: XIP peptide (Xip251-270) binding; assay: small-molecule binders of XIP peptide, primary screen, biochemical, small-molecule microarray, fluorescence 635/667 nm, 0.1 µg/mL protein (AID 1182); conditions: fluorescent protein binding, 635 nm, higher = more signal, called active from +8 up or from −8 down
[2] = tested on: XIP peptide (Xip251-270); assay: small-molecule binders of XIP peptide, primary screen, biochemical, small-molecule microarray, fluorescence 635/667 nm, 0.5 µg/mL protein (AID 1183); conditions: small-molecule microarray binding, fluorescence 635 nm; higher = more signal
[3] = Plasmodium falciparum growth inhibition, primary screen, strain 3D7, DAPI fluorescence, 100 nL (AID 1184);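 note: parasites grown inside human red blood cells in medium with human serum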; conditions: P. falciparum 3D7 growth, 3 d, higher = more signal
[4] = biological target: Homeobox protein Hox-A13 (Mus musculus) (UniProt Q62424); assay: inhibitors of HoxA13-DNA binding, primary screen, biochemical, fluorescence polarization, labeled oligonucleotide (AID 1185); conditions: 15 min, higher = more signal, called active from +8 up or from −8 down
Sequence of Homeobox protein Hox-A13 (Mus musculus) (Q62424 whole entry, looked up): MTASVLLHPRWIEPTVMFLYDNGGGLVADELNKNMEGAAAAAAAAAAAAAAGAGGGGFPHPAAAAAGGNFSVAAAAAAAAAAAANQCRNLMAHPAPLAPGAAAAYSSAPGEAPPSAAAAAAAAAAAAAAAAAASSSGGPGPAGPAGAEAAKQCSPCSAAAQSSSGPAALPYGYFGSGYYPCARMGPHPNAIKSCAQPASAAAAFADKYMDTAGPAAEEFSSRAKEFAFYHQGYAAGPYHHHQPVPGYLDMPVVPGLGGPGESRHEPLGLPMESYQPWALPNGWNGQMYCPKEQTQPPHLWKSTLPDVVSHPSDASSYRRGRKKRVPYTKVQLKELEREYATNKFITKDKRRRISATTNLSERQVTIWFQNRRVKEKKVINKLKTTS

[5] = inhibitors of hydroxyurea-induced Chk1 phosphorylation, primary screen, imaging, HeLa, phospho-Chk1 antibody, percent positive cells (AID 1186); conditions: hydroxyurea-induced phospho-Chk1 immunofluorescence imaging, higher = more signal
[6] = inhibitors of hydroxyurea-induced Chk1 phosphorylation, primary screen, imaging, HeLa, phospho-Chk1 nuclear intensity (AID 1187); conditions: hydroxyurea-induced phospho-Chk1 immunofluorescence imaging, higher = more signal

| SMILES | composite z-score [1] | composite z-score [2] | z-score [3] | z-score [4] | z-score [5] | z-score [6] |
| --- | --- | --- | --- | --- | --- | --- |
| COC(=O)CCCCCCC(=O)Nc1ccc(NC(=O)CCCC[P+](c2ccccc2)(c2ccccc2)c2ccccc2)cc1 | -0.369 (inactive) | 0.102 | -1.46 | -1.31 (inactive) | -0.917 (inactive) | -1.21 (inactive) |
| CCCC[C@@H](O)C1=C(COc2ccccc2)C[C@H]2C(=O)N(C)C(=O)[C@H]2[C@H]1CO | -0.35 (inactive) | -0.442 | -0.764 | -3.48 (inactive) | -1.66 (inactive) | -1.41 (inactive) |
| C=C(/C(=C/C[C@H](OC(C)=O)c1ccccc1OCCO)c1cc(C(=O)OC)ccc1OC)C(C)C | -0.2 (inactive) | -0.239 | -2.42 | -4.07 (inactive) | -0.0815 (inactive) | -0.292 (inactive) |
| Cc1ccc(S[C@]2(C(=O)O)CC(=O)N(Cc3ccccc3Cl)[C@@H]2c2ccc(CO)cc2I)cc1 | -0.62 (inactive) | 0.261 | 0.204 | -2.54 (inactive) | 0.0343 (inactive) | 0.0261 (inactive) |
| CC(C)N1C(=O)C[C@@](C(=O)NCCCN(C)C)(c2ccc([N+](=O)[O-])cc2)[C@H]1c1ccc(CO)cc1 | -0.324 (inactive) | 0.51 | 0.0784 | -2.62 (inactive) | 0.414 (inactive) | 0.273 (inactive) |
| O=C1O[C@H](c2ccccc2)[C@H](c2ccccc2)N2[C@H]1[C@@H](C(=O)Nc1nc3ccccc3s1)[C@]1(C(=O)Nc3ccccc31)[C@H]2c1ccc(OCCO)cc1 | -0.434 (inactive) | 0.652 | -1.33 | 1.24 (inactive) | 0.0458 (inactive) | -0.0249 (inactive) |
| O=c1n(-c2ccccc2)c(=O)n2n1CC(COc1ccccc1)=C([C@H](O)CCc1ccccc1)[C@@H]2CO | 0.0148 (inactive) | -0.407 | -0.601 | -7.77 (inactive) | -0.268 (inactive) | 0.771 (inactive) |
| Cc1ccc(S[C@]2(C(=O)O)CC(=O)N(C3Cc4ccccc4C3)[C@@H]2c2ccc(CO)cc2)cc1 | 1.36 (inactive) | -0.669 | 1.58 | -3.97 (inactive) | 0.172 (inactive) | 0.129 (inactive) |
| COc1ccc(C#Cc2ccc3c(c2)[C@]2(C(=O)N3)[C@H](c3ccc(O)cc3)N3[C@H](c4ccccc4)[C@H](c4ccccc4)OC(=O)[C@H]3[C@@H]2C(=O)O)cc1 | -0.101 (inactive) | 0.83 | -1.23 | -5.22 (inactive) | -0.368 (inactive) | -0.664 (inactive) |
| O=C1C=C(c2ccccc2)C(=O)c2ccc([C@H]3Oc4ccccc4S(=O)(=O)N4CCC[C@@H]34)cc21 | -0.668 (inactive) | 0.468 | -3.17 | -3.05 (inactive) | 0.808 (inactive) | 0.885 (inactive) |
| NC(=O)NCC#Cc1ccc2c(c1)[C@]1(C(=O)N2)[C@H](C(=O)O)[C@H]2C(=O)O[C@H](c3ccccc3)[C@H](c3ccccc3)N2[C@@H]1c1ccc(OCCO)cc1 | -0.316 (inactive) | 0.419 | -0.46 | -6.34 (inactive) | 0.242 (inactive) | 0.615 (inactive) |
| CCOC(=O)[C@H]1[C@@H]2C(=O)N3CCC[C@H]3[C@H](O[Si](C(C)C)(C(C)C)C(C)C)[C@H]2C=C2CCN(S(=O)(=O)c3ccc(C)cc3)C[C@H]21 | 0.0514 (inactive) | 0.589 | -2.23 | -4.48 (inactive) | 0.186 (inactive) | -0.0427 (inactive) |
| NC(=O)NCC#Cc1ccc2c(c1)[C@]1(C(=O)N2)[C@H](C(=O)NC[C@H](O)c2ccccc2)[C@H]2C(=O)O[C@H](c3ccccc3)[C@H](c3ccccc3)N2[C@@H]1c1ccc(OCCO)cc1 | 0.869 (inactive) | 0.528 | -0.0803 | -2.75 (inactive) | 0.179 (inactive) | 0.446 (inactive) |
| COc1ccc([Si](C)(C)[C@@H]2[C@@H](CC(=O)N(CCO)Cc3ccccc3)O[C@]3(C(=O)N(Cc4cccc(N5C(=O)c6cccc7cccc5c67)c4)c4ccccc43)[C@H]2C)cc1 | -0.338 (inactive) | 0.604 | -2.52 | -0.625 (inactive) | -0.512 (inactive) | 0.0885 (inactive) |
| CN(C)c1ccc(C(O)C2C=CC3C(=O)N(c4ccccc4)C(=O)C3N2Nc2ccc([N+](=O)[O-])cc2)cc1 (stereo not given) | -0.0383 (inactive) | 0.648 | -0.704 | -5.57 (inactive) | 0.55 (inactive) | -0.576 (inactive) |
| O=C1NC(=O)C2C1C=CC(C(O)c1cccc3ccccc13)N2Nc1ccc(Cl)cc1Cl (stereo not given) | 1.46 (inactive) | 0.497 | -0.0879 | -4.57 (inactive) | 0.461 (inactive) | 0.3 (inactive) |
| CC(C)(C)N1CC=CC23O[C@@H]4C=CCOC(=O)[C@@H]4[C@H]2C(=O)N(CCCCCCO)[C@@H]3C1=O (stereo not given in full) | -0.196 (inactive) | 0.448 | -0.429 | -4.45 (inactive) | -0.156 (inactive) | -0.43 (inactive) |
| CCCCO[C@H]1C[C@H]2C(I)=C[C@@H]1C(=O)[C@]21CO1 | -0.178 (inactive) | 0.08 | 1.06 | -1.07 (inactive) | 0.187 (inactive) | -0.0533 (inactive) |

| SMILES | composite z-score [1] | composite z-score [2] | z-score [3] | z-score [4] | z-score [5] | z-score [6] |
| --- | --- | --- | --- | --- | --- | --- |
| [N-]=[N+]=Nc1ccccc1[C@H]1OC(c2ccc(OCCCO)cc2)=N[C@@]1(CCS(=O)(=O)c1ccccc1)C(=O)NCCN1CCOCC1 | 0.345 (inactive) | 0.868 | -2.52 | -5.15 (inactive) | 0.392 (inactive) | 0.812 (inactive) |
| COCCOC(=O)N1C(=O)[C@@]2(c3cc(C#CC4=CCCCC4)ccc31)[C@H](c1ccc(O)cc1)N1[C@H](c3ccccc3)[C@H](c3ccccc3)OC(=O)[C@H]1[C@@H]2C(=O)N1CCN(c2ncccn2)CC1 | -0.0719 (inactive) | 0.306 | 0.145 | -0.674 (inactive) | -0.231 (inactive) | -0.758 (inactive) |
| COC(=O)[C@@]1(Cc2ccccc2N=[N+]=[N-])N=C(c2ccc(OCCCO)cc2)O[C@H]1c1ccccc1N=[N+]=[N-] | 0.764 (inactive) | 0.848 | -2.03 | -0.305 (inactive) | -0.362 (inactive) | -0.267 (inactive) |
| O=C(N1CCCCC1)[C@@]1(CCS(=O)(=O)c2ccccc2)COC(c2ccc(OCCCO)cc2)=N1 | 1.16 (inactive) | 0.809 | -2 | -5.2 (inactive) | -0.0331 (inactive) | -0.187 (inactive) |
| CC[C@H]1C2=C3C(CC[C@H]4C(OCc5ccc(F)cc5C(F)(F)F)OC[C@](C)([C@@H]34)N(C(=O)OC(C)(C)C)C2)C(COC)C1COC (stereo not given in full) | 0.716 (inactive) | -0.379 | 0.133 | -1.11 (inactive) | 0.645 (inactive) | 0.217 (inactive) |
| CCOC(=O)C1=CC[C@@H](c2cccc(Cl)c2)N(S(=O)(=O)c2ccc(C)cc2)C1 | 1.46 (inactive) | 0.662 | -0.639 | -1.21 (inactive) | -0.566 (inactive) | -0.272 (inactive) |
| Cn1cccc1C(O)C1C=CC2C(=O)NC(=O)C2N1Nc1ccc(Cl)cc1Cl (stereo not given) | 0.789 (inactive) | 0.768 | -0.152 | -3.92 (inactive) | 0.702 (inactive) | 0.532 (inactive) |
| CCOc1cc(C(O)C2C=CC3C(=O)N(C)C(=O)C3N2Nc2ccccc2)ccc1O (stereo not given) | 0.705 (inactive) | 0.273 | -0.211 | -2.42 (inactive) | -0.0768 (inactive) | -0.677 (inactive) |
| [N-]=[N+]=Nc1ccccc1[C@H]1OC(c2ccc(OCCCO)cc2)=N[C@@]1(Cc1ccccc1)C(=O)N1CCCCC1 | 0.391 (inactive) | 0.664 | -1.95 | -2.71 (inactive) | -0.549 (inactive) | -0.463 (inactive) |
| C=CCNC(=O)[C@H]1[C@@H]2C(=O)O[C@@H](c3ccccc3)[C@@H](c3ccccc3)N2[C@@H](c2ccc(O)cc2)[C@]12C(=O)N(C(=O)OCCOC)c1ccccc12 | 0.995 (inactive) | 0.742 | -1.38 | -3.73 (inactive) | 0.175 (inactive) | -0.0776 (inactive) |
| C=CCC(OC(C)=O)[C@@H]1[C@@H](N(Cc2cccc3ccccc23)C(=O)c2cccc3ccccc23)c2cc(OCCCO)ccc2N1C(=O)c1ccc(-c2ccccc2)cc1 (stereo not given in full) | 0.71 (inactive) | 0.686 | -2.37 | -1.52 (inactive) | 0.305 (inactive) | 0.466 (inactive) |
| CC(=O)c1ccc(C(O)C2C=CC3C(=O)N(c4ccccc4)C(=O)C3N2Nc2ccc(C#N)cc2)cc1 (stereo not given) | -0.305 (inactive) | 0.441 | 0.981 | -4.75 (inactive) | 0.293 (inactive) | -0.211 (inactive) |
| O=C(CS)NCCCCCNC(=O)[C@@H]1C[C@@H]2C(=O)N3CCC[C@H]3C(=O)N2[C@@H]1c1cccc(OCCO)c1 | 2.29 (inactive) | 0.839 | 1.05 | -3.61 (inactive) | 1.25 (inactive) | 0.575 (inactive) |
| CC(C)N1C(=O)c2ccccc2[C@@H](C(=O)NC2CC2)[C@@H]1c1ccc(CO)cc1 | 0.11 (inactive) | 0.461 | 0.314 | -2.99 (inactive) | -0.0392 (inactive) | -0.0337 (inactive) |
| COC(=O)c1nc2oc1CC[C@@H](CO)NC(=O)N(C)Cc1cnnn1C[C@H](Cc1ccccc1)NC2=O | 0.618 (inactive) | 0.944 | 1.06 | -0.449 (inactive) | -0.517 (inactive) | -0.393 (inactive) |
| COc1ccc([Si](C)(C)[C@H]2[C@H](CC(=O)N(CCO)Cc3ccccc3)O[C@@]3(C(=O)N(Cc4cccc(N5CCOC5=O)c4)c4ccccc43)[C@@H]2C)cc1 | 0.114 (inactive) | 0.77 | -2.69 | -2.33 (inactive) | -0.178 (inactive) | -0.157 (inactive) |
| C=CCOC(=O)[C@H]1[C@@H]2C(=O)O[C@@H](c3ccccc3)[C@@H](c3ccccc3)N2[C@@H](c2ccc(OCCOC(=O)[C@@H]3C[C@@H]4C(=O)N[C@@H](CCCCNC(C)=O)C(=O)N4[C@@H]3c3ccc(O)cc3)cc2)[C@]12C(=O)Nc1ccc(I)cc12 | 0.875 (inactive) | 0.811 | -1.96 | -0.356 (inactive) | -0.235 (inactive) | 0.0348 (inactive) |
